# Assay results published in PubChem BioAssay AID2549 (National Center for Advancing Translational Sciences (NCATS), 2010).
# Several values for one entry are separate records, joined by “and”; a condition that tells them apart may be missing. Equal entries are not always repeated. The campaign covered roughly 240,000 compounds. About 1,300 (0.54%) were called active. Roughly 1% stayed inconclusive and do not appear here. Calls follow the shape of the dose curve; as a rule, active = well fitted inhibition curve with a large enough effect; inconclusive = small, poorly fitted or top-dose-only effect; inactive = flat fitted curve, though single readings scatter. Only a selection was taken, and actives are over-represented in it overall. A structure can be active in one record and inactive in another.
# Molecular target: ATP-dependent DNA helicase Q1 (Homo sapiens) (UniProt P46063)
# Assay: qHTS Assay for Inhibitors of RecQ-Like Dna Helicase 1 (RECQ1); also: nearly all actives have a fitted effect of over 30% in size;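 as to activity, negative = inhibition: plate controls were vehicle for no effect and no enzyme for full effect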
# Conditions: RECQ1 DNA unwinding, red fluorescence kinetic read; series mostly up to 57.3 µM; activity, negative = inhibition: at the top concentration
# Method in brief: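 RECQ1T1 50 nM; forked duplex (20 bp + 30-nt ss tails) 200 nM, ATP 2 mM final; pH 8.0, 2 mM MgCl2, 2.5 ug/ml poly(dI-dC); 15 min compound preincubation; discontinuous kinetic read over 2 h at RT.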
# Potency is read from the fitted curve at half-maximal effect.
# Chain of ATP-dependent DNA helicase Q1 (Homo sapiens) (P46063 whole entry, looked up): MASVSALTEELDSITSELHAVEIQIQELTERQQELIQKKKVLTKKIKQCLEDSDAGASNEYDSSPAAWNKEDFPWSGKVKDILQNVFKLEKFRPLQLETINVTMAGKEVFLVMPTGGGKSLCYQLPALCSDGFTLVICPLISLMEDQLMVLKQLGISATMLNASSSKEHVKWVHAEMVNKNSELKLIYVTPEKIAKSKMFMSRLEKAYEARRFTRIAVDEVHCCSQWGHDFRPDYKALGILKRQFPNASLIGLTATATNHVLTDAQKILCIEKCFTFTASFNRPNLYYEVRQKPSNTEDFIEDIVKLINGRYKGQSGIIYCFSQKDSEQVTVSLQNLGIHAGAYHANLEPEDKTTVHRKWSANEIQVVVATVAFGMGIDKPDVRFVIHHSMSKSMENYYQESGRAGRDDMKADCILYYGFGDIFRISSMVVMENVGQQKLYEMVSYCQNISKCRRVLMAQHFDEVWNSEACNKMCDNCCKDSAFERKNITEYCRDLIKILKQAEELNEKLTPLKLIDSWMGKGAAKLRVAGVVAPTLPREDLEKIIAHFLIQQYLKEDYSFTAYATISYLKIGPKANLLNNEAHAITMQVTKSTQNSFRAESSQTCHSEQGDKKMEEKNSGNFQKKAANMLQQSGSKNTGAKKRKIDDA
Structure (SMILES),"activity, negative = inhibition",Potency,outcome
CCOC(=O)C(CC)/C(C)=N\NC(=O)c1cccc(C)c1 (stereo not drawn),3.83% (inactive),–,–
Cc1cc(N(C)C)nc(Cl)n1,–,–,inactive
COc1ccc(C(CCN2CCOCC2)c2c(OC)cc(OC)c3c2OC(=O)CC3c2ccc(OC)cc2)cc1 (stereo not drawn),–,inactive,–
NC(=O)COC(=O)/C=C/c1ccc2ccccc2n1,-3.52% (inactive),–,–
O=C(CCC(=O)c1cccs1)NCc1ccccc1,-7.98% (inactive),–,–
CCOC(=O)c1ccc[n+](CC(=O)Nc2ccccc2OC(F)F)c1,-1.34% (inactive),–,–
Cc1cs/c(=N\N=C\c2ccc(O)cc2)n1Cc1ccco1,–,–,inactive
CC(=O)Nc1ccc(/C=N/NC(=O)c2cccs2)cc1,-2.49% (inactive),–,–
Cc1cc(=O)[nH]c(SCC(N)=O)c1C#N,-0.259% (inactive),–,–
O=c1cc(-c2ccc(O)cc2)oc2c([C@@H]3O[C@H](CO)[C@@H](O)[C@H](O)[C@H]3O)c(O)cc(O)c12,-22.9% (inactive),–,–
Cc1cc(=O)[nH]c(S)c1C#N,–,22.4 µM (active),–
O=c1c(O)c(Br)ccc2c(Br)c(O)c(O)c(O)c12,–,3.16 µM (active),–
NS(=O)(=O)c1ccc(NC(=O)COC(=O)CCc2c[nH]c3ccccc23)cc1,-1.44% (inactive),–,–
Cc1ccc(C)c(CSc2nc(-c3ccco3)nc3c2c(=O)n(C)c(=O)n3C)c1,-6.89% (inactive),–,–
COc1ccc(/C=N/NC(=O)c2ccncc2)cc1CN1CCCc2ccccc21,-10.1% (inactive),–,–
C[C@H]1CCC[C@@]2(C)CCCC[C@]12O,-12% (inactive),–,–
COC(=O)c1ccc(S(=O)(=O)N2CCC(c3nc4ccccc4o3)CC2)cc1,-1.82% (inactive),–,–
Cc1ccc(C)c(SCc2nc3sc(C(=O)O)c(C)c3c(=O)[nH]2)c1,2.12% (inactive),–,–
CCc1nnc(NC(=O)c2sc3nc(C)cc(COC)c3c2N)s1,-2.43% (inactive),–,–
CC(C)C(=O)N1CCC2(CC1)Oc1ccc(F)cc1C(=O)C21CC(c2ccccc2)=NO1 (stereo not drawn),–,inactive,–
O=c1cc(CCl)nc2scc(-c3ccccc3)n12,-7.89% (inactive),–,–
COc1ccc(C2CC(O)(c3ccccc3)Oc3cc(C)cc(C)c32)cc1 (stereo not drawn),–,–,inactive
Cc1ccc(NC(=O)CC2S/C(=N/N=C3\CCCc4ccccc43)NC2=O)cc1 (stereo not drawn),–,25.1 µM (active),–
O=C(O)C1CC=CC2CCN(C3CCCCC3)C(=O)C21 (stereo not drawn),13.2% (inactive),–,–

Structure (SMILES),"activity, negative = inhibition",Potency,outcome
CCCCCOC(=O)NCCOC(=O)Nc1ccc(C(=O)OCC)cc1,-10.1% (inactive),–,–
Cc1ccccc1NC(=O)CN1C(=O)N/C(=C\c2cccn2-c2cccc(C(=O)O)c2)C1=O,–,14.1 µM (active),–
Nc1ccc2nc3c(=O)[nH]c(=S)[nH]c3nc2c1,–,7.94 µM (active),–
C/C(=N\NC(=S)NCc1ccccc1)c1ccc(Cl)cc1,–,31.6 µM (active),–
O=C(O)c1cccc(N2C(=O)Nc3ccccc3N2O)c1,-9.45% (inactive),–,–
CC/C=C/C(=O)N1CC2(CC(c3cccc(NC(=O)CC)c3)=NO2)C[C@H]1C(N)=O (stereo partly drawn),7.15% (inactive),–,–
Cc1noc(C)c1-c1ccc2ncnc(NC(C)c3ccco3)c2c1 (stereo not drawn),–,–,inactive
O=C(COC(=O)C12CC3CC(CC(C3)C1)C2)NCc1ccco1,-0.842% (inactive),–,–
O=C1c2ccccc2C(=O)N1CCCc1nc(-c2ccccc2)no1,–,–,inactive
COc1ccc(CC(N)C(=O)NC2C(O)[C@H](n3cnc4c(N(C)C)ncnc43)O[C@@H]2CO)cc1 (stereo partly drawn),-0.564% (inactive),–,–
Nc1ccc2c3c(cccc13)C(=O)NC2=O,–,inactive and 25.1 µM (active),–
CCN1C(=O)c2cccc3c(N)ccc1c23,-7.81% (inactive),–,–
O=C(COC(=O)CCC(=O)c1cccs1)NCc1ccco1,–,7.94 µM (active),–
CCOP(=O)(OCC)C(Nc1cccc(C)c1)c1ccc(F)cc1 (stereo not drawn),7.05% (inactive),–,–
c1ccc(CSc2nnc(-c3ccco3)c(-c3ccco3)n2)cc1,–,11.2 µM (active),–
Cc1noc(C)c1-c1ccc2ncnc(NCc3ccc4[nH]ccc4c3)c2c1,17.6% (inactive),–,–
COc1cc(C(F)(F)F)c(C(=O)N(C)c2ccc(Cl)cc2)cn1,–,–,inactive
O=S(O)S(=O)(=O)O,-3.85% (inactive),–,–
Cn1cccc1/C=C1\SC(=O)N(CC(=O)Nc2ccc(F)cc2)C1=O,-20.3% (inactive),–,–
CCOC(=O)C(C)Sc1nnc(CSc2nc3nc(C)cc(C)n3n2)o1 (stereo not drawn),–,–,inactive
CCCCOC(=O)c1ccc(NC(c2ccc(C)cc2)P(=O)(OC)OC)cc1 (stereo not drawn),–,17.8 µM (active),–
CCc1nnc(NC(=O)c2cccc(S(=O)(=O)N(C)c3ccc(OC)cc3)c2)s1,-3.08% (inactive),–,–
O=c1ccn([C@@H]2O[C@H](COP(=O)(O)OP(=O)(O)OP(=O)(O)O)[C@@H](O)[C@H]2O)c(=O)[nH]1,6.8% (inactive),–,–
CC[C@H](C)[C@H](NC(=O)[C@@H](N)CCC(=O)O)C(=O)N[C@@H](CC(C)C)C(=O)N[C@@H](CC(=O)O)C(=O)N[C@H](C(=O)N1CCC[C@H]1C(=O)N[C@@H](CO)C(=O)N[C@H](C(=O)O)[C@@H](C)O)C(C)C,-7.19% (inactive),–,–
